PMC7862700, “An all-to-all approach to the identification of sequence-specific readers for epigenetic DNA modifications on cytosine”

Columns and labels:
Assay in all cases: DAPPL (digital affinity profiling via proximity ligation, sequencing); 10 mM Tris-HCl pH 7.5, 50 mM NaCl, 1 mM DTT, 4% glycerol, room temperature, 30 min; GST-TFs on glutathione beads, 16-mer random dsDNA library, 0.1% formaldehyde crosslink after washing; high values mean tight binding
ELK1 = target: T1, ELK1 (Homo sapiens, UniProt P19419 1-428); conditions: protein: recombinant; tags: N-terminal GST; dsDNA, one strand shown
T1 sequence: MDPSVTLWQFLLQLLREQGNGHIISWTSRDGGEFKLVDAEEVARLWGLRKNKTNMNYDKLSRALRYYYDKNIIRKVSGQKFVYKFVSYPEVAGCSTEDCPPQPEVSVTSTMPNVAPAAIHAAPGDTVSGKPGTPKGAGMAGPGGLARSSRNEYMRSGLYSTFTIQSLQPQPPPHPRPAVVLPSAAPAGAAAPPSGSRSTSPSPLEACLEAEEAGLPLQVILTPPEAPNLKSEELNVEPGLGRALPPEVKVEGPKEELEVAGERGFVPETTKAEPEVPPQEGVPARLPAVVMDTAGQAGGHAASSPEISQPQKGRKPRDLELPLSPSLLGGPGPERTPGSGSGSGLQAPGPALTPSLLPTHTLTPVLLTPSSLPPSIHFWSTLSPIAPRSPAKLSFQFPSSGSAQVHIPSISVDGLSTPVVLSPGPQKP
Procedure, shortened: (§1)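 Pools were built from human transcription factors expressed in yeast as GST fusions, captured on glutathione beads and DNA-barcoded, along with a tag-only sample. Incubation with 200 nmole of a 16-mer random double-stranded DNA library lasted 30 min at room temperature in Tris/NaCl/DTT/glycerol buffer, and was followed by washing, 0.1% formaldehyde crosslinking, proximity ligation, PCR amplification and Illumina NextSeq500 sequencing. Binding signal is the quotient of each hexamer's read frequency for a factor and its frequency for the tag-only sample.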

EHF = target: T2, EHF (Homo sapiens, UniProt Q9NZC4 1-300); conditions: protein: recombinant; tags: N-terminal GST; dsDNA, one strand shown
T2 sequence: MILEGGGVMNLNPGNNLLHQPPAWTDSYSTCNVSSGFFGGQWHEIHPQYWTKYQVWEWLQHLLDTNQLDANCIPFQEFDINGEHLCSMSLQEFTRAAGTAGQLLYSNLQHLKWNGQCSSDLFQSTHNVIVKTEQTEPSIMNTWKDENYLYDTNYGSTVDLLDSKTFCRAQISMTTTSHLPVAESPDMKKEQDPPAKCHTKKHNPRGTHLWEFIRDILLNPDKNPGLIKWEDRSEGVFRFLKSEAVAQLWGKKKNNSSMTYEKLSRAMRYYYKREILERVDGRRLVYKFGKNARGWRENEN
Procedure, shortened: as §1

SPI1 = SPI1 (Homo sapiens, UniProt P17947 1-270); conditions: protein: recombinant; tags: N-terminal GST; dsDNA, one strand shown
Procedure, shortened: as §1

ELK3 = target: T3, ELK3 (Homo sapiens, UniProt P41970 1-407); conditions: protein: recombinant; tags: N-terminal GST; dsDNA, one strand shown
T3 sequence: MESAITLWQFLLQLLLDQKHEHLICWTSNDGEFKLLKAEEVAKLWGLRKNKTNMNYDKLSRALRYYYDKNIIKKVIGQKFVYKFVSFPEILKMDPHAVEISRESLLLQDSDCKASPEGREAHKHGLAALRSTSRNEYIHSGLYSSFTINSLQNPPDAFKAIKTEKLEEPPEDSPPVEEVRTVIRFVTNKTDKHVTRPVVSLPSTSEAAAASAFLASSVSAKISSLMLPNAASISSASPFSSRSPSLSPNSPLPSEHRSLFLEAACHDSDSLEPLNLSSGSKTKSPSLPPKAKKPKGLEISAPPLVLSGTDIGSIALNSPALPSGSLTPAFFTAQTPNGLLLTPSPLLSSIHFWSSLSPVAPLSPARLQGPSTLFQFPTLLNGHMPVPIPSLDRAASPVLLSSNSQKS
Procedure, shortened: as §1

HSF1 = HSF1 (Homo sapiens, UniProt Q00613 1-529); conditions: protein: recombinant; tags: N-terminal GST; chain copies: 3; dsDNA, one strand shown
Sequence of HSF1 (Q00613 whole entry): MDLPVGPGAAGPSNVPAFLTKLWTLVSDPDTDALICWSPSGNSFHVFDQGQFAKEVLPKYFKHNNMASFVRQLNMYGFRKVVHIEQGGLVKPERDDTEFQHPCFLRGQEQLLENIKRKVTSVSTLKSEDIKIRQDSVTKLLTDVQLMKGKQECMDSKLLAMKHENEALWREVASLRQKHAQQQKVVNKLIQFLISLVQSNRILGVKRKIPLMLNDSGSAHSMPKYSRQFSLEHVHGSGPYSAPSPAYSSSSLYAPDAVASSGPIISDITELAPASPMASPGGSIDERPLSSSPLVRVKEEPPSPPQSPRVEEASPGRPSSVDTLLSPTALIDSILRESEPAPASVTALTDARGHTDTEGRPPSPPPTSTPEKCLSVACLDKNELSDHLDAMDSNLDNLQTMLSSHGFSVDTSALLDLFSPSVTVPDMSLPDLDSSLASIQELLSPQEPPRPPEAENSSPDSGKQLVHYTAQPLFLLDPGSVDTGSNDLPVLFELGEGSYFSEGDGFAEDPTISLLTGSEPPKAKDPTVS
Procedure, shortened: as §1

ELF4 = ELF4 (Homo sapiens, UniProt Q99607 1-663); conditions: protein: recombinant; tags: N-terminal GST; dsDNA, one strand shown
Sequence of ELF4 (Q99607 whole entry): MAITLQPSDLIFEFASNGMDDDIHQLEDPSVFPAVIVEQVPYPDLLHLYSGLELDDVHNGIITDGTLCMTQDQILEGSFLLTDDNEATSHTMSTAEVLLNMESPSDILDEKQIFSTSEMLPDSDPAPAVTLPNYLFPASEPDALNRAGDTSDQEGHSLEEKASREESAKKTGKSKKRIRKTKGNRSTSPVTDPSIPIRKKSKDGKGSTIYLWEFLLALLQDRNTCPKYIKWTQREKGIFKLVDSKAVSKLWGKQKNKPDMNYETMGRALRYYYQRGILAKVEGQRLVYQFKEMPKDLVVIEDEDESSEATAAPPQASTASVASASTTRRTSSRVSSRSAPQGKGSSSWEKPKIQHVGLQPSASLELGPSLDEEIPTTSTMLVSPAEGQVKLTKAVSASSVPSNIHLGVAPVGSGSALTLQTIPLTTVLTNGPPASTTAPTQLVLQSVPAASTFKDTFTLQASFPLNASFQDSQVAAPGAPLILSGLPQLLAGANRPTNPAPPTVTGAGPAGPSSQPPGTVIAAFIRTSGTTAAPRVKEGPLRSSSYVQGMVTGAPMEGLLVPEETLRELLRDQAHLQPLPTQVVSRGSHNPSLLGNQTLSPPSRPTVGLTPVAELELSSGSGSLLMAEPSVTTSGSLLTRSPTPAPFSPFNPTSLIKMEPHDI
Procedure, shortened: as §1

ELK4 = target: T4, ELK4 (Homo sapiens, UniProt P28324-2 1-405); conditions: protein: recombinant; tags: N-terminal GST; dsDNA, one strand shown
T4 sequence: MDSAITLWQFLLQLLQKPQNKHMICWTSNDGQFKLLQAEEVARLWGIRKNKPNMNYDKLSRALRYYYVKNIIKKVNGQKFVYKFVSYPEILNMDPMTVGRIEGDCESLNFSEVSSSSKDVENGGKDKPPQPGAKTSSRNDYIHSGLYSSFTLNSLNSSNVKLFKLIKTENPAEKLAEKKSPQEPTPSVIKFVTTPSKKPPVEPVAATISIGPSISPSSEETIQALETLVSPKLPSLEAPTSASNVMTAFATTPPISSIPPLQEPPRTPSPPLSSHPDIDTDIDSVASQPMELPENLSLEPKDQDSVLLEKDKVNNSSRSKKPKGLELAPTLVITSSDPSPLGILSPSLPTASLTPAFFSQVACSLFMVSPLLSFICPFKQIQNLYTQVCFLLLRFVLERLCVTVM
Procedure, shortened: as §1

CRX = CRX (Homo sapiens, UniProt O43186 1-299); conditions: protein: recombinant; tags: N-terminal GST; dsDNA, one strand shown
Sequence of CRX (O43186 whole entry): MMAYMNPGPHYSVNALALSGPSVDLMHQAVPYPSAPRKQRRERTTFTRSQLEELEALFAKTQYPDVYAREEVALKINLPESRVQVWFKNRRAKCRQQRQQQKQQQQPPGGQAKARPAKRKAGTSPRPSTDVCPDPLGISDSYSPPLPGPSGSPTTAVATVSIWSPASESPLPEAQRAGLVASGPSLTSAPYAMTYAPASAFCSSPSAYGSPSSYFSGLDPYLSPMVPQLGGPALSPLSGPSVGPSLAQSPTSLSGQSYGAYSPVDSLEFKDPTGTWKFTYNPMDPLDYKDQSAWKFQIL
Procedure, shortened: as §1

ETV3L = target: T5, ETV3L (Homo sapiens, UniProt Q6ZN32 1-361); conditions: protein: recombinant; tags: N-terminal GST; dsDNA, one strand shown
T5 sequence: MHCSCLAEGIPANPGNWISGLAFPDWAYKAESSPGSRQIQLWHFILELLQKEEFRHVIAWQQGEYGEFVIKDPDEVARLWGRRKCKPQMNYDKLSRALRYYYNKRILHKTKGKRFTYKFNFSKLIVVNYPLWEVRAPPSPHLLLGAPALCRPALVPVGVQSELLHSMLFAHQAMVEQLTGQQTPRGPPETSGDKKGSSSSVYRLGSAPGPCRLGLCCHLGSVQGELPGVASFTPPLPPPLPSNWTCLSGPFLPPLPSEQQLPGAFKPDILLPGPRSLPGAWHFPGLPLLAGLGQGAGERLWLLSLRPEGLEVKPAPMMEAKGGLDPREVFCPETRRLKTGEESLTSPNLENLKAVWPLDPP
Procedure, shortened: as §1

ETS2 = target: T6, ETS2 (Homo sapiens, UniProt P15036 1-469); conditions: protein: recombinant; tags: N-terminal GST; dsDNA, one strand shown
T6 sequence: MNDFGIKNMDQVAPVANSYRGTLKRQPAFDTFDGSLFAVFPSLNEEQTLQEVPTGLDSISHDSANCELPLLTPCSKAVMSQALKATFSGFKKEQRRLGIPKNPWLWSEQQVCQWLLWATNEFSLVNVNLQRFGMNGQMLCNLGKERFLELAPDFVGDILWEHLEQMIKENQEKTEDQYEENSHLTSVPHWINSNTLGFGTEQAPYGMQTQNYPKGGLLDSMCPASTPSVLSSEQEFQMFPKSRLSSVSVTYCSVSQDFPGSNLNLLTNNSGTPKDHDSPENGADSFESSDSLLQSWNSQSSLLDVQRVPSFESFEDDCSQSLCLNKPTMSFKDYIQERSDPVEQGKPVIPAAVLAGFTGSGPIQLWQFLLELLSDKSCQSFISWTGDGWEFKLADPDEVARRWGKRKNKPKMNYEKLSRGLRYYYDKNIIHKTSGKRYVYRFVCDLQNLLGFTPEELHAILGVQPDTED
Procedure, shortened: as §1

SPDEF = target: T7, SPDEF (Homo sapiens, UniProt O95238 1-335); conditions: protein: recombinant; tags: N-terminal GST; dsDNA, one strand shown
T7 sequence: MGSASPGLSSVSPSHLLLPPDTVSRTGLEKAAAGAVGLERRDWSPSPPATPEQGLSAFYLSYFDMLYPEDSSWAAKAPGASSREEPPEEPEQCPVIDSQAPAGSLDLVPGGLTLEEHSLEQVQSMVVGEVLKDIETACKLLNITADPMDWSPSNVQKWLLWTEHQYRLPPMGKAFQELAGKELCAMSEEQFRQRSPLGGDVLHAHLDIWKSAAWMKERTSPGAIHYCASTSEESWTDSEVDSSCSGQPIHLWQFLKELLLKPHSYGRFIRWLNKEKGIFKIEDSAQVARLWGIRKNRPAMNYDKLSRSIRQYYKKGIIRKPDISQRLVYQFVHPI
Procedure, shortened: as §1

ETV6 = ETV6 (Homo sapiens, UniProt P41212 1-452); conditions: protein: recombinant; tags: N-terminal GST; dsDNA, one strand shown
Sequence of ETV6 (P41212 whole entry): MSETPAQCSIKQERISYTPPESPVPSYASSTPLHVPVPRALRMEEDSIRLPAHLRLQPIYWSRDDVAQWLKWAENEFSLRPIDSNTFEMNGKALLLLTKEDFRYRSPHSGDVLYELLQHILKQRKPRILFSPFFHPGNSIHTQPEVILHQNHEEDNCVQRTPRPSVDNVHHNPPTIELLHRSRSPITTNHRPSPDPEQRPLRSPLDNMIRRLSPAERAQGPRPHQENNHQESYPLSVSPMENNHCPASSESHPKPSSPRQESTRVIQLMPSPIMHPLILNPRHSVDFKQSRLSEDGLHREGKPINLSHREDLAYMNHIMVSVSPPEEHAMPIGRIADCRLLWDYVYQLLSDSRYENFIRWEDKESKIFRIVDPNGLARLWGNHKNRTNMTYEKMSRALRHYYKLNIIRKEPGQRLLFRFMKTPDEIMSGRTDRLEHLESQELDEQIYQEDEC
Procedure, shortened: as §1

ETV2 = target: T8, ETV2 (Homo sapiens, UniProt O00321 1-342); conditions: protein: recombinant; tags: N-terminal GST; dsDNA, one strand shown
T8 sequence: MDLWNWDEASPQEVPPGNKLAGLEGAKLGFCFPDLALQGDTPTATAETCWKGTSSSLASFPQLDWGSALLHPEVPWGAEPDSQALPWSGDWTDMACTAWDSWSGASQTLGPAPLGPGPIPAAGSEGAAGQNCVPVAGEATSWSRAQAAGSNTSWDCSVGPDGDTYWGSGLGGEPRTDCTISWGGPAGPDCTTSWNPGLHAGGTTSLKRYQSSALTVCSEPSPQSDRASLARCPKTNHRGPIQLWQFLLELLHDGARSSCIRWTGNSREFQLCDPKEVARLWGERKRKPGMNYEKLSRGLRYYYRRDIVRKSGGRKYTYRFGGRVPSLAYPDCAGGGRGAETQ
Procedure, shortened: as §1

ERF = target: T9, ERF (Homo sapiens, UniProt P50548 1-548); conditions: protein: recombinant; tags: N-terminal GST; dsDNA, one strand shown
T9 sequence: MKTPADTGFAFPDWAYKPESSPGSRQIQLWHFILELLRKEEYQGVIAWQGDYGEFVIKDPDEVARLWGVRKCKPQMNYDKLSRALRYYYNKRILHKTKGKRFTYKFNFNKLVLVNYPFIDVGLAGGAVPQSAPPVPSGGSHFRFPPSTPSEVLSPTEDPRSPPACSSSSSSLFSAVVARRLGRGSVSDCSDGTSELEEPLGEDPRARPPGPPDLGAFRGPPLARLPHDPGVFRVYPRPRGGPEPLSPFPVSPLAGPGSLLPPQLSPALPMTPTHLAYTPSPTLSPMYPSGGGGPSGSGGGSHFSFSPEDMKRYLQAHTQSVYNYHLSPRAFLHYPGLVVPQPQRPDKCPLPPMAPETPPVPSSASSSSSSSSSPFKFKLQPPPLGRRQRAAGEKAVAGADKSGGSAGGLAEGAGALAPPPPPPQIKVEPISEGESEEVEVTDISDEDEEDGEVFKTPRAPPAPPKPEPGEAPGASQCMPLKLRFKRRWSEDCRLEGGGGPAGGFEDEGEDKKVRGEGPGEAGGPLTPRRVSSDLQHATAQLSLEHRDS
Procedure, shortened: as §1

Sequence	binding signal (ELK1)	binding signal (EHF)	binding signal (SPI1)	binding signal (ELK3)	binding signal (HSF1)	binding signal (ELF4)	binding signal (ELK4)	binding signal (CRX)	binding signal (ETV3L)	binding signal (ETS2)	binding signal (SPDEF)	binding signal (ETV6)	binding signal (ETV2)	binding signal (ERF)
AGATTA	1.02 fold enrichment (6-mer frequency, TF over GST control)	1.03 fold enrichment (6-mer frequency, TF over GST control)	1.01 fold enrichment (6-mer frequency, TF over GST control)	1.03 fold enrichment (6-mer frequency, TF over GST control)	2.62 fold enrichment (6-mer frequency, TF over GST control)	1.05 fold enrichment (6-mer frequency, TF over GST control)	1.05 fold enrichment (6-mer frequency, TF over GST control)	4.03 fold enrichment (6-mer frequency, TF over GST control)	1.02 fold enrichment (6-mer frequency, TF over GST control)	1 fold enrichment (6-mer frequency, TF over GST control)	1.05 fold enrichment (6-mer frequency, TF over GST control)	1.04 fold enrichment (6-mer frequency, TF over GST control)	–	–
GAATAG	–	–	–	–	1.11 fold enrichment (6-mer frequency, TF over GST control)	–	1.02 fold enrichment (6-mer frequency, TF over GST control)	–	–	–	1.02 fold enrichment (6-mer frequency, TF over GST control)	–	1.03 fold enrichment (6-mer frequency, TF over GST control)	1.08 fold enrichment (6-mer frequency, TF over GST control)
